From PubChem BioAssay
IL1B secr inh – inhibitors of inflammasome signaling (IL-1 beta secretion); THP-1 LPS/ATP IL-1B secretion, AlphaLISA, 16 h; active compounds read low; activity change, % at 57.5 µM; 4.7% of 360,000 active; AID 743279; in the data active = activity change below about -50%; inconclusive = mostly about -30% to -49%
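Secreted IL-1B measured by AlphaLISA bead assay after 16 h compound exposure of THP-1 cells; compounds (final up to 57.5 uM) added 1 h before LPS (250 ng/mL) and ATP (1.25 mM) stimulation; lower signal means less secretion.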
HT1080 IDH1KD tx – HT-1080 IDH1 knockdown cell toxicity (counter line) | HT-1080 IDH1 knockdown viability, ATP luminescence, 48 h | 2% of 360,000 active | Potency, µM (doses to about 46.1 µM), for the others: at the top dose activity, negative = toxicity, hits mostly cytotoxic;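 also: potency is read from the fitted curve at half-maximal effect; 0% = DMSO wells and -100% = cell-free medium wells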
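Using the IDH1-knockdown HT-1080 line run in the same batch and compound series as the NT line, viability after 48 h at 37 °C was determined by CellTiter-Glo luminescence and expressed as % activity.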
HT1080-NT tox – kills 2HG-producing HT-1080-NT fibrosarcoma cells | AID 686970 | HT-1080-NT fibrosarcoma viability, CellTiter-Glo ATP luminescence, 48 h | 1.6% of 360,000 active | Potency, µM (top dose mostly 46.1 µM), inactives show at the top dose activity, negative = less viability, hits mostly cytotoxic;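 also: NT is the 2HG producing partner of a matched IDH1 knockdown line; potency is read from the fitted curve at half-maximal effect; 0% = DMSO-treated cells and -100% = media-only wells without cells; nearly all actives have a fitted effect of over 55% in size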
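HT-1080-NT fibrosarcoma cells (2HG-overproducing), 750 cells/well in RPMI with 5% FBS, dosed after 2 h and incubated 48 h at 37C. CellTiter-Glo luminescence normalized to DMSO and no-cell wells; concentration-response curves fitted and classed.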
TDP1 cell CPT – DT40-hTDP1 cell growth loss with CPT; chicken DT40 Tdp1-/-;hTDP1 cells + 20 nM CPT, ATP luminescence, 48 h; Potency, µM (highest dose often 46.2 µM), for inactives: at the top dose activity change, negative = growth inhibition, most hits filed as inhibitors; 12% of 420,000 active; also: potency is read from the fitted curve at half-maximal effect; nearly all actives have a fitted effect of over 55% in size
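Chicken DT40 Tdp1-/- cells complemented with human TDP1, 400 cells/well, exposed to compounds plus 20 nM camptothecin for at least 48 h at 37 C; viability read as ATP content by CellTiter-Glo luminescence.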
ELG1 DNA repair – ELG1-dependent DNA repair inhibition; HEK293T ELG1-luciferase reporter, luminescence, 16 h; DNA damage induced by 5-fluorouridine; Potency, µM (titrated, usually from 46.1 µM), without a hit: at the highest dose activity change, negative = inhibition, actives largely listed as inhibitors; 2.3% of 330,000 active; also: potency is read from the fitted curve at half-maximal effect; nearly all actives have a fitted effect of over 55% in size
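Quantitative HTS, concentration-response format. 2,000 cells/well co-treated with 5-fluorouridine and compound, 16 hr in 5% CO2 at 37 °C; ONE-Glo luminescence read after 30 min.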
DT40 TDP1 no CPT – qHTS for Inhibitors of human tyrosyl-DNA phosphodiesterase 1 (TDP1): qHTS in cells in absence of CPT; DT40 Tdp1-/- hTDP1 cells, no CPT, ATP luminescence, 48 h; AID 686978, 2013; 15% of 420,000 active; Potency, µM (top dose mostly 46.2 µM), for inactives: at the highest dose activity change, negative = growth inhibition, most hits filed as inhibitors; also: potency is read from the fitted curve at half-maximal effect; nearly all actives have a fitted effect of over 55% in size
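Compound effects on proliferation are scored in DT40 Tdp1-/-;hTDP1 cells in the absence of CPT. ATP levels (CellTiter-Glo luminescence) are recorded after a ≥48 hr, 37 °C incubation.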
* = called active by the depositor; ? = inconclusive; . = no result shown; ! = repeats disagree; [ ] = another dose, or the depositor's remark. Shown are actives, neighbours in structure and some others; about 19% of the full set was active somewhere. Unless noted, calls follow the shape of the dose curve; as a rule, active = well fitted curve in the direction sought with a large enough effect; inconclusive = small, poorly fitted or top-dose-only effect, or another doubt; inactive = no such curve, though single readings can be large; an effect the other way counts as inactive or inconclusive. Unless noted, % is scaled to controls: 0 for no effect and ±100 for the full control effect.

SMILES	IL1B secr inh	HT1080 IDH1KD tx	HT1080-NT tox	TDP1 cell CPT	ELG1 DNA repair	DT40 TDP1 no CPT
CC1(c2ccccc2Br)NC(=O)N(CC(=O)NC2CCCCC2)C1=O (stereo not given)	-7.0	2.9%	-4.1%[9.24 µM]	-8.9%	-3.0%	2.8%
Cc1ccc(-n2nc(C(=O)N3CCC(C)CC3)c(=O)n(C)c2=O)cc1	.	.	.	-8.0%	.	-16.5%
CCOC(=O)c1cc(-c2ccc(OC)cc2)n(CCC(=O)Nc2ccc(OC)cc2OC)c1C	.	.	.	20.6µM*	.	20.6µM*
CC(C)Cc1nc2oc3c(Cl)ncnc3c2c2c1CCC2	-101.8*	?	1.8%	13µM*	?	18.4µM*
Cc1nc(NCCc2ccccc2)c2oc3ccccc3c2n1	2.0	?	-16.2%	8.2µM*	?	9.2µM*
CC(NC(=O)Nc1ccccc1O)(C(F)(F)F)C(F)(F)F	35.5	-5.5%	-8.8%	?	-1.9%	?
COc1ccccc1CCNS(=O)(=O)c1ccc(N2CCCCS2(=O)=O)cc1	.	.	.	23.1µM*	.	20.6µM*
Cc1nc2ccccc2nc1/C=C/c1ccc(N(C)C)cc1	.	.	.	0.501µM*	.	0.501µM*
CCn1c(=S)sc2c(=O)n(CC(=O)Nc3ccc(C(C)=O)cc3)c(C)nc21	1.3	18.8%	6.3%	-26.4%	2.2%	-7.3%
COc1ccc2c(c1)-c1nc(-n3ncc(C(=O)NC[C@@H]4CCCN5CCCC[C@H]45)c3C)ncc1CC2	.	.	.	?	.	9.2µM*
CCC1(C2CCN(C(=O)c3cc4ccccc4o3)CC2)NC(=O)N(CCc2scnc2C)C1=O (stereo not given)	.	.	.	12.8%[9.04 µM]	.	?
Cc1cnc(C)c(Nc2nc(C(N)Cc3ccc(F)cc3)cs2)n1 (stereo not given)	-20.1	?	20.6µM*	25.9µM*	.	?
COCCN(C(=O)COC(=O)CCCOc1ccccc1)c1c(N)n(Cc2ccccc2)c(=O)[nH]c1=O	9.0	7.0%	0.2%	-5.1%	-8.1%	?
CCc1cccc(CC)c1NC(=S)N(CCN(C)C)C(C)c1cccnc1 (stereo not given)	?	-7.7%	-7.0%	-12.1%	3.4%	-5.5%
CCOC(=O)c1c(C)[nH]c(C)c1C(=O)COC(=O)c1ccc(Cl)c(S(=O)(=O)NCc2ccccc2)c1	78.1	23.1µM*	18.4µM*	20.6µM*	-22.2%	23.1µM*
CC(NC(=O)CN1C(=O)NC2(CCCCC2)C1=O)c1ccc(S(N)(=O)=O)cc1 (stereo not given)	8.1	-11.6%	-2.7%	?	.	-5.1%
Cc1ccc(C(=O)N[C@H](C(=O)Nc2cccc(S(=O)(=O)N3CCOCC3)c2)C(C)C)cc1	4.4	8.2%	-2.8%	-8.8%	.	?
CCCCCCCCCCCCC(=O)N1CCCC[C@H]1CNC(=O)[C@@H](N)CCCCN	.	.	.	13.3µM*	.	21.1µM*
CCOc1ccc(CNC(=O)C2CCCN(c3nn4cc(-c5ccc(F)cc5)nc4s3)C2)cc1 (stereo not given)	.	.	.	20.6µM*	.	23.1µM*
COc1ccc(-n2nc(C(=O)NCC(=O)NCCC3=CCCCC3)c3ccccc3c2=O)cc1	-20.3	-10.4%	-11.7%	?	16.4µM*	?
COc1ccc(C(=O)N2CCC(C(=O)Nc3ccc(Cl)cc3)CC2)cc1	.	.	.	5.8µM*	.	?
Cc1ccc(S(=O)(=O)NNC(=O)Nc2ccc(Cl)c(Cl)c2)cc1	9.6	-0.6%	0.0%	?	19.0%	16.4µM*
CCCS(=O)(=O)Nc1cc(-c2cn3ccc(C)cc3n2)ccc1C	.	.	.	-7.1%	.	?
CC1CC(C)CN(C(=O)CSc2nnc(-c3ccc(Cl)cc3)o2)C1 (stereo not given)	-16.7	-5.6%	5.3%	?	-18.6%	18.4µM*
O=C(C1CCCCC1)N(Cc1cccnc1)c1nc2c(F)cccc2s1	.	.	.	20.6µM*	.	20.6µM*
SMILES	IL1B secr inh	HT1080 IDH1KD tx	HT1080-NT tox	TDP1 cell CPT	ELG1 DNA repair	DT40 TDP1 no CPT
Cc1ccc(S(=O)(=O)Nc2nc3ccccc3nc2NCC2CCCO2)cc1C (stereo not given)	20.6	-5.6%	-1.4%	20.6µM*	-10.1%	?
CC(C)CCNC(=O)Cn1nc(N2CCN(c3ccccc3)CC2)ccc1=O	.	.	.	-3.9%	.	-18.1%
CCC(C)c1ccc(NC(=S)N2CCN(C(=O)C3CCCO3)CC2)cc1 (stereo not given)	2.4	1.0%	4.5%	10.9%	2.5%	-4.1%
CCC(C)Sc1nc2c(c(=O)[nH]c(=O)n2C)n1CCc1ccccc1 (stereo not given)	-6.9	-0.1%	3.3%	-28.3%	?	?
CCCCOc1ccc(C(C)NC(=O)CN2C(=O)CSc3ccc(S(=O)(=O)N4CCOCC4)cc32)cc1 (stereo not given)	.	.	.	?	.	23.1µM*
COc1ccccc1/C=N/NC(=S)NCc1ccco1	7.3	9.0%	-4.1%	?	0.1%	?
Cc1ccc(-n2nnnc2SCC(=O)c2cc(C)n(-c3cc(C)on3)c2C)c(C)c1	-9.4	-6.8%	?	23.1µM*	?	23.1µM*
Cc1cc2nc(-c3nnnn3Cc3ccccc3)c(=O)[nH]c2cc1C	-15.4	?	-13.9%	?	.	16.4µM*
CN(c1ccccc1)S(=O)(=O)c1cccc(NC(=O)CCNC(=O)c2ccccc2)c1	12.4	6.1%	3.9%	18.4µM*	?	16.4µM*
COc1ccc2[nH]cc(CCNC(C)=O)c2c1	6.6	0.5%	25.5%	-6.3%	.	2.7%
CCCCC[C@H](C)N1C[C@H](COCc2ccccc2)Oc2cc(N3CCC[C@H]3C(N)=O)ccc2S1(=O)=O	-28.5	?	?	?	.	?
Cc1ccc(NCC(=O)N/N=C\c2cccc(O)c2)cc1	-12.3	-3.8%	0.5%	-17.0%	0.0%	-2.0%
Cc1nc2cncnc2n(-c2ccccc2)c1=O	.	.	.	2.3%	.	-26.4%
Cc1ccc(/C=C/c2onc(C)c2S(=O)(=O)N2CCC(C(=O)N3CCOc4ccccc43)CC2)cc1	.	.	.	?	.	-9.7%
Cc1ccc(CNC(=O)c2ccc(N3CCC4(CC3)CC(c3cccc(Br)c3)=NO4)c([N+](=O)[O-])c2)cc1	-8.7	1.4%	-0.3%	10.3µM*	4.3%	?
Cc1cc(C)c(S(=O)(=O)Nc2cc(-c3cn4ccccc4n3)ccc2C)cc1C	.	.	.	20.6µM*	.	20.6µM*
COC(=O)C1=C(C)NC(=O)NC1c1ccc(OC)c(OC)c1 (stereo not given)	-1.1	-0.2%	7.0%	0.7%	.	-16.1%
COc1ccc(N2CCN(C(=O)c3cc4cc(Cl)ccc4[nH]3)CC2)cc1	22.3	2.8%	1.4%	?	-2.9%	?
O=S(=O)(NCc1ccccc1Cl)c1ccc(-c2cnc(C3CC3)o2)cc1	.	.	.	3.66µM*	.	2.91µM*
